# rCAG binder = binds r(CAG) RNA repeats | r(CAG) RNA repeat, TO-PRO-1 dye displacement fluorescence | inhibition, % at 3 µM | actives 1.3% (n = 370,000) | AID 651821;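 active = inhibition above the plate cutoff, the mean of all test compounds on that plate plus 3 SD, cut at about 35% in these data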;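 note: 0% = DMSO alone and 100% = 100 µM mitoxantrone as full dye displacement; higher means more dye released from RNA so lower well fluorescence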
# Rtt109 HAT inh = inhibitors of Candida albicans Rtt109/Vps75 histone acetyltransferase; inhibition, % at 34.9 µM; AID 540336; purified Rtt109/Vps75, ThioGlo CoA-SH fluorescence, 4 h; actives 0.16% (n = 330,000); Q5AAJ8;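 active = inhibition of at least 50% in every replicate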
# LANA-H2A inh = blocks KSHV LANA binding to histone H2A/H2B. cell-free LANA-H2A/H2B peptide, fluorescence polarization. actives 0.6% (n = 320,000). Q9QR71. inhibition, % (test concentration not listed). AID 2629; in the data active = inhibition mostly above about 10%, no sharp cut-off; inactive = mostly below about 6.7%
# ABHD5-PLIN5 inh = ABHD5-PLIN5 protein interaction inhibition. inhibition, % at 4 µM. Split G. princeps luciferase complementation, luminescence, 4 h. actives 0.78% (n = 360,000). AID 602281;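 active = inhibition above the mean inhibition across every tested compound plus 3 SD, cut at about 22% in these data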;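 note: 0% = DMSO only wells and the 100% control is not disclosed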
# Target sequence (Q00G26 whole entry, looked up): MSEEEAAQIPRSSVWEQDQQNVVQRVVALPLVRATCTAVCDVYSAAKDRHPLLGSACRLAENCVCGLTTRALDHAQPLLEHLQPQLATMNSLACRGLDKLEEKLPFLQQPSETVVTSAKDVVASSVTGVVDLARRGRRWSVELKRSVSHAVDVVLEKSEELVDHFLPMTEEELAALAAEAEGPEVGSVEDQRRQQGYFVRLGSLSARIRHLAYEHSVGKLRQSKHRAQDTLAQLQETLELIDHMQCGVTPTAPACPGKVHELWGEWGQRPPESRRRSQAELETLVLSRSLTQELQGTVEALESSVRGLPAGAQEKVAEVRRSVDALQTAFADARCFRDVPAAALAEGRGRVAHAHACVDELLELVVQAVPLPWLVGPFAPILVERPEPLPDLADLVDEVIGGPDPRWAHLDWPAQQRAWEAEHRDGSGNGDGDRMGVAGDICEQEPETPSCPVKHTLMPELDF
# Target sequence (Q8WTS1 whole entry, looked up): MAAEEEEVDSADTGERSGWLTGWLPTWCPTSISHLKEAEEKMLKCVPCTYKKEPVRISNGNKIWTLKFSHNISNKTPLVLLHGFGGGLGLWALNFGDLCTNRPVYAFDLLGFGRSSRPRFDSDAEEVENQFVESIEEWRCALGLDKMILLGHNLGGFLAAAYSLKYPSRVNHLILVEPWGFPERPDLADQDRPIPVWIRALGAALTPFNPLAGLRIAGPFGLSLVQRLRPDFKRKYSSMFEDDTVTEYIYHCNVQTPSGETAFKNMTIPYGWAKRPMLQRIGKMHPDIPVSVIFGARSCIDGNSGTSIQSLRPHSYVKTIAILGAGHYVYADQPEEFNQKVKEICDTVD
# ALR inh = inhibitors of human sulfhydryl oxidase ALR; P55789; purified ALR, DTT oxidation, H2O2 HRP-luminol luminescence; inhibition, % (test concentration not listed); actives 3.8% (n = 290,000); AID 485317;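 active = mean replicate inhibition above about 79%, with every replicate also reaching it, limit read from the data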
# PRMT1 inh = blocks human protein arginine methyltransferase 1; recombinant PRMT1, activity-based probe fluorescence polarization; actives 1.3% (n = 370,000); inhibition, % at 2.79 µM; Q99873;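 active = inhibition above about 21% made by adding two undisclosed values, limit read from the data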
# PRMT1 confirm = PRMT1 (human) inhibition, FP confirmation; shares compounds with PRMT1 inh; recombinant His-PRMT1, activity-based probe fluorescence polarization; inhibition, % at 2.79 µM; actives 42% (n = 3,300); AID 687036;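 active = mean inhibition across replicates above the hit cutoff derived for the earlier primary screen, cut at about 22% in these data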
# Active calls of the source: *; i = inactive; / = not tested or not shown. The list is not random: actives were taken first. Their share in the collection is about 5.9%.
SMILES,rCAG binder,Rtt109 HAT inh,LANA-H2A inh,ABHD5-PLIN5 inh,ALR inh,PRMT1 inh,PRMT1 confirm
CC(C(=O)Nc1ccccc1)C(=O)Nc1ccccc1,0.6,3.0,0.9,7.5,6.3,0.3,/
COc1ccc(-c2ccc(C(=O)Nc3ccc4c(c3)OCO4)c3occc23)c(C)c1,8.8,/,/,-6.6,/,1.9,/
CCCCCCC(=O)N(O)C1CC(=O)N(c2ccc(F)cc2)C1=O (stereo not drawn),11.1,-3.0,1.5,7.1,8.1,70.0*,96.9*
Cc1[nH]c(=S)c(C#N)c(-c2ccccc2)c1C(=O)Nc1ccccc1,6.8,-2.0,-10.0,-3.5,70.4,35.6*,13.8
O=C(CSC1=Nc2ccccc2C2=NC(CC(=O)NC3CCCCC3)C(=O)N12)NCc1ccco1 (stereo not drawn),6.3,15.2,3.4,-2.0,2.5,18.1,/
CCOc1cc2c3c(c1)C1(Nc4ccccc4S1)C(=O)N3C(C)(C)CC2C (stereo not drawn),0.7,-4.8,2.5,-13.8,4.1,78.2*,8.5
CCC(C)(C)n1nnnc1C(C(C)C)N(Cc1ccco1)Cc1cc2cc3c(cc2[nH]c1=O)OCO3 (stereo not drawn),-1.3,5.2,5.2,16.8,-5.7,41.1*,4.7
COc1cc(SSc2cc(OC)cc([N+](=O)[O-])c2N)c(N)c([N+](=O)[O-])c1,19.1,-5.1,-1.2,-9.2,-217.3,76.4*,90.0*
O=C(O)c1cc2ccccc2c2c1C(=O)c1ccccc1-2,4.1,/,/,4.3,/,0.0,/
O=C(OCCN1CCCC12CCC(c1ccccc1)CC2)c1ccccc1 (stereo not drawn),0.9,/,/,/,/,4.3,/
COc1ccccc1NC(CC(=O)c1ccccc1)C(=O)OCC(=O)c1ccc(C)c(C)c1 (stereo not drawn),6.8,-3.3,1.7,4.6,-3.3,50.3*,10.0
Cc1sc2ncnc(Sc3ccccc3C(=O)Nc3ccc(Br)cc3)c2c1C,12.1,3.7,-1.5,-16.8,-10.5,35.0*,23.0*
COc1ccccc1CN(Cc1cc2c(C)ccc(C)c2[nH]c1=O)Cc1nnnn1Cc1ccco1,17.3,3.0,1.1,3.6,-6.7,36.6*,6.0
COc1cccc(-c2ccc(CC[C@H]3O[C@H]4CC[C@@H](CO)O[C@H]4C[C@H]3NC(=O)c3cnccn3)cc2)c1,1.9,/,/,/,/,-2.4,/
COC(=O)c1cnn(-c2ccc(Cl)cc2)c1/C=N/NC(=S)Nc1ccccc1,/,/,/,/,/,-0.2,/
COc1ccc(C(=O)NC(=C(Cl)Cl)S(=O)(=O)c2ccc(C)cc2)cc1,-3.1,-2.1,-3.0,4.4,0.7,2.8,/
COC(=O)c1cccc(-n2c(CCC(=O)O)ccc2-c2cccs2)c1,10.4,26.2,2.1,21.6,36.0,39.9*,16.3
COc1ccc(/C=N/N=C2/NC(=O)C(CC(=O)O)S2)cc1OCc1ccc(Cl)cc1Cl (stereo not drawn),28.1,8.6,-1.5,-0.8,6.8,-0.4,/
CCCCCCC(=O)N(O)C1CC(=O)N(c2ccc(Br)cc2)C1=O (stereo not drawn),19.4,-1.2,-2.9,-1.7,10.2,41.9*,72.8*
COC(=O)C(N)Cc1ccc(O)cc1 (stereo not drawn),-0.2,2.4,5.4,5.3,-10.5,-1.4,/
O=c1c(-c2ccccc2)c[nH]n1-c1cccc([N+](=O)[O-])c1,13.4,0.4,1.0,-1.5,69.9,1.1,/
COC(=O)C[C@H]1CC[C@H](NC(=O)Nc2ccccc2F)[C@@H](CO)O1,-0.4,/,/,2.5,/,0.6,/
CCC(CC)c1nnc(NC(=O)Cc2c[nH]c3ccccc23)s1,3.8,/,/,-1.3,/,-2.5,/
O=C(N/C(=C\c1ccco1)C(=O)N1CCOCC1)c1ccccc1Cl,2.9,-27.0,7.5,-2.7,/,29.4*,8.5
CC(=O)NCCNC(=O)Cn1nnc(-c2ccccc2)c1COc1ccc2ccccc2c1,1.6,/,/,10.5,/,-0.6,/
O=C(COC(=O)CSc1ccc([N+](=O)[O-])cc1)NCCCc1ccccc1,4.3,-5.7,1.9,-1.5,0.6,41.9*,4.3
COc1ccc(N2C(=O)CC(Sc3nc4ccccc4s3)C2=O)cc1 (stereo not drawn),12.6,1.2,-1.9,-2.1,22.1,34.9*,3.9
